The text below walks through data of PubChem BioAssay.

Active and inactive are the calls of the source.

This assay is described as follows: plasmodial surface anion channel blockers, osmotic lysis – cell-based, P. falciparum Indochina, OD700, 18 h, primary screen (AID 1157). The conditions noted are these: P. falciparum Indochina infected erythrocytes, osmotic lysis OD700, 18 h; higher = more signal, called active from +8 up or from −8 down.
As to `COC(=O)C(CC#Cc1ccc2c(c1)[C@]1(C(=O)N2)[C@H](C(=O)NC[C@H](O)c2ccccc2)[C@H]2C(=O)O[C@H](c3ccccc3)[C@H](c3ccccc3)N2[C@@H]1c1ccccc1OCCO)C(=O)OC`, the z-score is -0.124 (inactive).

Take `CN(C)CCCNC(=O)[C@@]1(Cc2ccccc2I)c2ccccc2C(=O)N(C2CCCCC2)[C@H]1c1ccc(CO)cc1`: the z-score is -0.456 (inactive). Under `CN1C(=O)C2C=CC(C(O)c3ccc(-c4ccccc4)s3)N(NC(=O)OC(C)(C)C)C2C1=O` (configuration not stated) stands 0.998 (inactive); under `CCCNC(=O)[C@@]1(Sc2ccc(C)cc2)CC(=O)N(Cc2ccccc2Cl)[C@@H]1c1ccc(CO)cc1I`, 0.303 (inactive); under `CN(C)c1ccc(C(O)C2C=CC3C(=O)N(Cc4ccccc4)C(=O)C3N2n2cnnc2)cc1` (configuration not stated), -0.553 (inactive). Under `C[C@@H]1ON(c2ccccc2)[C@H](c2ccccc2)[C@H]1C(=O)O` stands -0.136 (inactive); under `O=C1[C@H]2C=C(I)[C@H](C[C@@H]2c2ccccc2)[C@@]12CO2`, -0.0396 (inactive); under `C=CCC(OC(C)=O)[C@@H]1[C@@H](N(Cc2ccc(-c3cccc(C(F)(F)F)c3)o2)C(=O)c2ccc(-c3ccccc3)cc2)c2cc(OCCCO)ccc2N1C(=O)c1ccc2ccccc2c1` (some centres not stated), 0.408 (inactive). As for `O=C(NCc1ccc(F)cc1)[C@H]1C[C@H]2C(=O)N3CCC[C@H]3C(=O)N2[C@H]1c1ccc(O)cc1`, the z-score was -1.66 (inactive). Consider `N#Cc1ccc(NN2C(C(O)C3CC=CCC3)C=CC3C(=O)N(c4ccccc4)C(=O)C32)cc1` (configuration not stated), for which the z-score is 1.14 (inactive).

`CCCNC(=O)[C@@]1(c2ccc([N+](=O)[O-])cc2)CC(=O)N(C(C)C)[C@@H]1c1ccc(CO)cc1`: the z-score is 0.205 (inactive). Then `CC(C)N1C(=O)C[C@@](C(=O)NCCN2CCOCC2)(c2ccc([N+](=O)[O-])cc2)[C@H]1c1ccc(CO)cc1`, with 0.35 (inactive). Under `C[N+](C)(C)CCCC[C@@H]1NC(=O)[C@H]2C[C@@H](C(=O)NCCCCCNC(=O)CS)[C@@H](c3cccc(OCCO)c3)N2C1=O` stands 0.204 (inactive); under `[N-]=[N+]=Nc1ccccc1[C@@H]1OC(c2ccc(OCCCO)cc2)=N[C@]1(Cc1ccccc1)C(=O)NCCN1CCOCC1`, 1.92 (inactive); under `CCOC(=O)C[C@H]1[C@H](OC(=O)c2ccccc2-c2ccccc2)[C@@H](NC(=O)C2CCCCC2)c2cc(OCCCO)ccc2N1C(=O)c1ccc2ccccc2n1`, 0.255 (inactive). `NC(=O)N1C(=O)C2C(C1=O)C1C=C(CCCO)C2C(c2ccc(CN3CCCC3)cc2)N1Cc1sc2ccccc2c1Cl` (configuration not stated): the z-score is 0.504 (inactive).

Take `CC(C)(C)N1CC=CC23O[C@@H]4/C=C\CCCOC(=O)C4[C@H]2C(=O)N(CCCO)[C@@H]3C1=O` (some centres not stated): the z-score was 0.429 (inactive).

Turning to `CC(C)N1C(=O)c2ccccc2[C@](C)(C(=O)NCC(F)(F)F)[C@@H]1c1ccc(CO)cc1`, the z-score was -0.16 (inactive). Under `COc1ccc(C#Cc2ccc3c(c2)[C@]2(C(=O)N3)[C@H](C(=O)O)[C@H]3C(=O)O[C@H](c4ccccc4)[C@H](c4ccccc4)N3[C@@H]2c2ccccc2OCCO)cc1` stands -2.29 (inactive); under `CCCCCC1=C2CNC(Cc3ccccc3)(C(=O)OC)C=C2C(C)C1=O` (configuration not stated), 0.422 (inactive); under `CCCCCCc1nc(-c2ccc(-c3ccc(Cl)c(Cl)c3)o2)cc2c1[Si](C(C)C)(C(C)C)OC2`, -0.84 (inactive). Consider `COC(=O)[C@H](Cc1ccccc1)N1CC2=CCCC=C[C@@H]2[C@H]1[C@H](O)Cc1ccccc1`, for which the z-score was 0.256 (inactive). `COC(=O)[C@@]1(Cc2ccc(F)cc2)[C@H]2c3cc(C(=O)N4CCCC4)n(CCc4ccccn4)c3C[C@H]2CN1C(=O)c1ccccc1`: the z-score was 0.446 (inactive). As for `O=C1N(CCS(=O)(=O)c2ccccc2)c2ccccc2C[C@]12N=C(c1ccc(OCCCO)cc1)O[C@@H]2c1ccccc1`, the z-score was 2.95 (inactive). Take `C=CCN1C(=O)[C@]2(O[C@H](CCn3cc([C@H](O)c4ccccc4)nn3)[C@@H]([Si](C)(C)c3ccc(OC)cc3)[C@@H]2C)c2cc(NC(=O)c3ccc(OC)cc3)ccc21`: the z-score was 1.18 (inactive). Under `C=C(COC)C(=O)CC[C@@H](OC(C)=O)c1ccccc1OCCO` stands -1.95 (inactive); under `COC(=O)[C@@]1(Cc2ccc(F)cc2)[C@H]2c3cc(C(=O)N4CCCC4)n(Cc4ccccn4)c3C[C@H]2CN1C(=O)c1ccccc1`, 0.987 (inactive).
